The source made the active and inactive calls. The calls were made as follows: active = hit-call score of the fitted dose curve at least 0.9, where 1 is the maximum; inactive = score below 0.9.

The values that follow come from PubChem BioAssay (EPA / NIEHS).

The experiment in a line: ATG_Sox_CIS: Attagene CIS-FACTORIAL HepG2 Assay for human SRY-box transcription factor (SOX) (AID 2282960). The conditions noted are these: HepG2 Attagene cis-factorial SOX reporter, mRNA; actives raise or lower the signal. The procedure: ATG_CIS is a cell-based, multiplexed-readout assay that uses HepG2, a human liver cell line, with measurements taken at 24 hours after chemical dosing in a 24-well plate.ATG_Sox_CIS is one of 52 assay component(s) measured or calculated from the ATG_CIS assay. It is designed to make measurements of mRNA induction, a form of inducible reporter, as detected with fluorescence intensity signals by Reverse transcription polymerase chain reaction (RT-PCR) and Capillary electrophoresis technology.Data from the assay component ATG_Sox_CIS was analyzed into 1 assay endpoint. This assay endpoint, ATG_Sox_CIS, was analyzed with bidirectional fitting relative to DMSO as the negative control and baseline of activity. Using a type of inducible reporter, measures of mRNA for gain or loss-of-signal activity can be used to understand the reporter gene at the transcription factor-level as they relate to the gene SOX1. Furthermore, this assay endpoint can be referred to as a primary readout, because this assay has produced multiple assay endpoints where this one serves a reporter gene function. To generalize the intended target to other relatable targets, this assay endpoint is annotated to the dna binding intended target family, where the subfamily is HMG box protein.
Human liver HepG2 cells are transiently transfected with multiple reporter transcription units (MRTUs) in 6-well plates using FuGene 6 reagent (Roche; 3 ml FuGene/1 mg DNA). The MRTU constructs are regulated by a cis-regulating element (promoter). […] A major difference between the CIS and TRANS system is that in CIS activities of endogenous TFs are measured, whereas the TRANS assay evaluates changes in activities of exogenous, chimeric NR-Gal4 proteins. […] At the end of 24 hour incubation, total RNA was isolated using TriZol reagent (Invitrogen). The isolated RNA is then reverse-transcribed using oligo(dT) primer and Mo-MLV reverse transcriptase (Invitrogen) with DNAse I (Ambion) treatment for 30 min. The one-tenth of the produced cDNA was amplified by PCR using Taq DNA polymerase (Invitrogen) and two reporter sequence-specific primers. The PCR products were fluorescently labeled by primer extension with 6-arboxyfluorescein (6-FAM) 5'-labeled reporter sequence-specific primer (2 min at 95 C, 20 s at 68 C and 10 min at 72 C) and these products were digested with 5U of HpaI (New England Biolabs) for 2h at 37 C. The fragments were purified using Qiaquick PCR columns (Qiagen), analyzed on an ABI 3130xL genetic analyzer (Applied Biosystems) with peak positions identified by using a set of X-rhodamine (ROX)-labeled MapMarker1000 molecular weight standards (BioVentures). The raw capillary electrophoresis data was processed using Attagraph software (Attagene).
As to `O=C(O)CC(C(=O)O)S(=O)(=O)O` (stereo not given), the result was inactive.

Consider `CC(CCC(=O)O)(c1ccc(O)cc1)c1ccc(O)cc1`, for which the call was inactive.

For `CC(C)(C)NC(=O)[C@H]1CC[C@H]2[C@@H]3CC[C@H]4NC(=O)C=C[C@]4(C)[C@H]3CC[C@]12C`, the call was inactive.

As for `CC(C)C(=O)OCCc1ccccc1`, the outcome was inactive.

Take `CC(=O)CC(=O)Nc1ccccc1C`: the compound was classed as inactive.

As for `CCCCCOC(=O)CCCCC`, the compound was classed as inactive.

Consider `c1ccc(-c2nc3ccccc3[nH]2)cc1`, for which the call was inactive.

For `CCCCc1ccc(Cl)cc1`, the compound was called inactive.

As for `COC(=O)CC(C)CCC=C(C)C` (stereo not given), the outcome was inactive.

Regarding `COc1ccc(-c2coc3cc(O)cc(O)c3c2=O)cc1`, the compound was classed as inactive.

With `O=C(OCc1ccccc1)c1ccc(O)cc1`, the AC50 is 100 µM (active).

`CC(c1cc(C(C)(C)C)cc(C(C)(C)C)c1O)c1cc(C(C)(C)C)cc(C(C)(C)C)c1O`: the call was inactive.

As for `O=C(O)c1ccc2c(c1)C(=O)OC2=O`, the result was inactive.

For `Cc1ccccc1CCO`, the outcome was inactive.

For `CC(C)CCCCCOC(=O)CS`, the compound was classed as inactive.

On to `C=CCCCCCCCCC=O`, for which the compound was called inactive.

As for `C=C1C[C@H]2[C@@H]3C=C(C)C4=CC(=O)CC[C@]4(C)[C@H]3CC[C@]2(C)[C@@]1(OC(C)=O)C(C)=O`, the compound was classed as inactive.

In the case of `Nc1ccc(C(=O)OCCCOC(=O)c2ccc(N)cc2)cc1`, the call was inactive.

As to `Cc1ccc([N+](=O)[O-])cc1N`, the result was inactive.

For the compound `CC(C)[N+](C)(CCOC(=O)C1c2ccccc2Oc2ccccc21)C(C)C`, the compound was classed as inactive.

With `Cc1c(Cl)cccc1Cl`, the result was inactive.

Consider `CCOc1ccc(NC(N)=O)cc1`, for which the compound was classed as inactive.

For `CC(C)c1ccc2ncccc2c1`, the result was inactive.

Turning to `O=S(=O)(O)c1ccc(N=Nc2c(O)ccc3ccccc23)cc1`, the result was inactive.

For the compound `COCC(=O)O`, the result was inactive.

With `O=S(=O)(O)c1ccc(Nc2nc(Nc3ccc(C=Cc4ccc(Nc5nc(Nc6ccc(S(=O)(=O)O)cc6)nc(N(CCO)CCO)n5)cc4S(=O)(=O)O)c(S(=O)(=O)O)c3)nc(N(CCO)CCO)n2)cc1`, the compound was called inactive.

`O=c1c(O)c(-c2ccc(O)cc2O)oc2cc(O)cc(O)c12`: the result was inactive.

With `O=C1CCCCCCCCCCCN1`, the call was inactive.

In the case of `CC1=CC(C)C(C=O)CC1` (stereo not given), the result was inactive.

Turning to `COC(=O)c1ccccc1C`, the compound was classed as inactive.

On to `O=C(O)/C=C/c1ccccc1`, for which the outcome was inactive.

As to `CCCC=C(C=O)CC`, the call was inactive.

Turning to `C=Cc1ccc(OC(C)=O)cc1`, the compound was classed as inactive.

Consider `CCCCCCOc1ccc(N)cc1`, for which the call was inactive.

Take `C=C(C)C(=O)OCCOC(=O)C(=C)C`: the result was inactive.

On to `C1CNCCN1`, for which the compound was called inactive.

With `CCOC(=O)C1=NOC(c2ccccc2)(c2ccccc2)C1`, the outcome was inactive.

`C=CC(=O)OCCCCCCOC(=O)C=C`: the result was inactive.

With `CC1=C(O)C(=O)C(C)O1` (stereo not given), the result was inactive.

In the case of `CCNc1nc(NC(C)(C)C)nc(OC)n1`, the result was inactive.

One may read the AC50 as the midpoint of the concentration-response curve, whichever way the signal moves.
